High-throughput results: PubChem, National Center for Advancing Translational Sciences (NCATS)
The list is not random: actives were taken first. Their share in the collection is about 2.2%.
TDP43 rescue = qHTS of TDP-43 Inhibitors | TDP-43 expressing yeast growth rescue, BacTiter-Glo, 24 h | actives 1.8% (n = 410,000) | Potency, µM (highest dose often 46.1 µM), hits mostly activators; note: nearly all actives have a fitted effect of over 50% in size
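Cell-based yeast growth screen: TDP-43 expression induced in galactose, inoculum OD600=0.02 after raffinose pregrowth to mid-log. Read-out BacTiter-Glo luminescence at 24 hr, 30 deg C; inhibition of toxicity seen as signal increase.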
Mito fusion act = qHTS Assay for Small Molecule Inhibitors of Mitochondrial Division or Activators of Mitochondrial Fusion | S. cerevisiae fusion-defective mutant growth rescue, CellTiterGlo 48 h | Potency, µM (highest dose often 46.1 µM), usual class: activators | actives 0.23% (n = 320,000); note: nearly all actives have a fitted effect of over 45% in size
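Growth-rescue viability read-out: after 48 h at the non-permissive 37C in glycerol/ethanol YPEG, yeast mitochondrial fusion mutants are measured by CellTiterGlo luminescence; compounds (23 nl pinned per well) restoring growth score as division inhibitors or fusion activators.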
FUS yeast rescue = qHTS for Suppressors of FUS Proteinopathy: Primary screen using FUS-linked yeast assay; Potency, µM (titrated, usually from 76.6 µM), actives largely listed as activators; S. cerevisiae FUS-expressing, growth rescue, OD600, 24 h; actives 0.24% (n = 390,000); note: nearly all actives have a fitted effect of over 55% in size
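Toxicity suppression screen in FUS-yeast. Cells induced with 2% galactose, starting OD 0.005, treated 24hr at 30C with compounds at multiple final concentrations; growth by OD600.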
aSyn yeast inh = qHTS of alpha-syn Inhibitors. Yeast expressing alpha-synuclein, growth rescue, BacTiter-Glo, 24 h. AID 652106, 2013. actives 0.14% (n = 370,000). Potency, µM (top dose mostly 46.1 µM), actives largely listed as activators; note: nearly all actives have a fitted effect of over 65% in size
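Screening used galactose-induced yeast with toxic alpha-synuclein levels, exposed to compound for 24 hr at 30 deg C. Cell growth, read with BacTiter-Glo luminescence, gave the measured signal.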
Abeta rescue = qHTS for compounds that reverse cellular toxicity of Amyloid beta (A-beta) peptide in yeast: Primary Screen | yeast expressing A-beta42, growth rescue, OD600, 48 h; response scale: 0% DMSO, 100% iron-clioquinol control | Potency, µM (highest dose often 46.1 µM), actives largely listed as activators | actives 0.063% (n = 410,000); note: nearly all actives have a fitted effect of over 55% in size
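Yeast growth medium received pinned compounds, then yeast cells expressing toxic A-beta were added; plates incubated at 30 C for 48 hr. Growth read as absorbance at 600 nm, normalized to DMSO and equimolar FeCl3 plus clioquinol controls.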
Large screens that a line does not name were inactive. Calls come from the whole dose curve; as a rule, active = well fitted curve in the direction sought with a large enough effect; inconclusive = small, poorly fitted or top-dose-only effect, or another doubt; inactive = no such curve, though single readings can be large; an effect the other way counts as inactive or inconclusive.

O=C(Nc1ccccc1Sc1ccccc1)c1ccc(F)cc1	Abeta rescue 14µM
CSc1ccc(C2C(C#N)=C(N)Oc3c2ccc(=O)c2c(C)oc(C)c32)cc1 (configuration not stated)	FUS yeast rescue 22µM, aSyn yeast inh inconclusive
CCCCCOc1ccc(C(=O)N(Cc2ccccc2)C2CCS(=O)(=O)C2)cc1 (configuration not stated)	TDP43 rescue 20µM, FUS yeast rescue inconclusive (no result: aSyn yeast inh)
C[C@@H]1CCCCO[C@H](CN(C)Cc2ccc3c(c2)OCO3)[C@@H](C)CN([C@H](C)CO)C(=O)c2cc(NC(=O)c3ccccc3)ccc2O1	none (no result: Mito fusion act)
CCN(CC(=O)Nc1cccc(S(=O)(=O)N(C)c2ccccc2)c1)Cc1ccccc1	Mito fusion act inconclusive
Oc1c(Br)cc(Br)cc1CNc1cnc2ccccc2c1	TDP43 rescue 20µM
CCc1ccccc1N1CSC2=C(C#N)C(c3cc(OC)c(OC)cc3OC)CC(=O)N2C1 (configuration not stated)	TDP43 rescue 0.032µM, FUS yeast rescue inconclusive
COC(=O)c1cccc2c1-c1ccccc1/C2=N/O	TDP43 rescue 13µM
COc1ccc(C(=O)Sc2ccc(Cl)cc2)cc1OC	none
Cc1cccc(C)c1N1C(=O)c2ccccc2NC(=O)C1C(=O)NCCc1ccccc1F (configuration not stated)	none (no result: Mito fusion act)
OCCNc1ncnc2c1c(-c1ccccc1)c(-c1ccccc1)n2Cc1ccco1	aSyn yeast inh 13µM
O=C(O)c1ccccc1NS(=O)(=O)c1cccc(C(F)(F)F)c1	none
O=C(OCCc1ccccn1)c1cccc([N+](=O)[O-])c1	none (no result: Mito fusion act)
CCCCCCCCN1C(=O)[C@H](CC(=O)N2CCN(C(=O)OCC)CC2)C[C@@]2(C(=O)OCC)CCCC=C12	TDP43 rescue 25µM, FUS yeast rescue inconclusive (no result: Mito fusion act)
COc1ccc(C2(C)NC(=O)N(Cc3cc(Cl)cc4c3OCOC4)C2=O)cc1OC (configuration not stated)	FUS yeast rescue 35µM
S=C1NC2(CCCCCC2)N=C1c1ccccc1	TDP43 rescue inconclusive, Abeta rescue 5µM
OC(c1ccc(Cl)cc1)c1ncc(-c2ccc(Oc3ccccc3)cc2)[nH]1 (configuration not stated)	TDP43 rescue 20µM, FUS yeast rescue inconclusive (no result: Mito fusion act)
CNC(=O)CN1C(=O)COc2ccc(S(=O)(=O)N3CCC(C)CC3)cc21	none (no result: Mito fusion act)
C[C@H]1CN([C@@H](C)CO)S(=O)(=O)c2ccc(-c3ccccc3)cc2O[C@H]1CN(C)C(=O)C1CCC1	FUS yeast rescue inconclusive (no result: Mito fusion act)
Cc1ccccc1-n1c(SC(C)C(=O)NCC2CCCO2)nnc1-c1ccncc1 (configuration not stated)	none (no result: Mito fusion act)
COc1ccc(-c2cc(C)no2)cc1S(=O)(=O)NCc1ccco1	none (no result: Mito fusion act, aSyn yeast inh)
CC(C)NC(=O)N(C)C[C@H]1Oc2ncc(Br)cc2C(=O)N([C@H](C)CO)C[C@@H]1C	none (no result: Mito fusion act)
Cc1ccc(OCC(=O)NCCCNC(=O)c2cccnc2)cc1	none
C=CCN1C(=O)/C(=C/c2ccc(OCC(=O)O)cc2)S/C1=N/c1nccs1	none
Cn1c(=O)c(-c2cccc(Cl)c2)c(O)c2ccccc21	TDP43 rescue 11µM (no result: Mito fusion act)
CC(=O)Oc1ccccc1-c1nc(/C=C/c2ccccc2)no1	TDP43 rescue 18µM
O=C(Nc1ccc(F)c(Cl)c1)c1cc(C2CCCN(C(=O)C3CC3)C2)on1 (configuration not stated)	TDP43 rescue 25µM (no result: Mito fusion act)
COC(=O)c1ccc(CSc2nnc(CS(=O)Cc3ccc(Br)cc3)n2-c2ccccc2)cc1 (configuration not stated)	TDP43 rescue 25µM (no result: FUS yeast rescue)
COc1ccc(OC)c(-c2cc(C3CCN(c4ncccc4[N+](=O)[O-])CC3)[nH]n2)c1	TDP43 rescue inconclusive, FUS yeast rescue inconclusive, aSyn yeast inh inconclusive
Cc1ccc(-c2nc3nc(C)cc(Nc4ccccc4O)n3n2)cc1	TDP43 rescue inconclusive (no result: Mito fusion act)
CCCN1C(C(=O)c2ccccc2)=C(OC(=O)c2ccc(F)cc2)c2ccccc2S1(=O)=O	none (no result: Mito fusion act, aSyn yeast inh)
Cc1ccc(C)c(NC(=O)CSc2cccc3cccnc23)c1	TDP43 rescue 5.6µM
Cc1ccc(-c2csc3ncnc(N4CCN(S(=O)(=O)c5cccs5)CC4)c23)cc1	TDP43 rescue 4.5µM (no result: FUS yeast rescue)
CCc1ccc(C2NC(=S)NC3=C2C(=O)N(c2ccccc2OC)C(c2ccc(CC)cc2)N3)cc1 (configuration not stated)	FUS yeast rescue inconclusive
O=C(Nc1ccccc1)c1cc(C2CCCN(C(=O)CCc3ccccc3)C2)on1 (configuration not stated)	TDP43 rescue 18µM (no result: Mito fusion act)
Cc1cccc(NC(=O)CSc2cccc3cccnc23)c1	TDP43 rescue inconclusive, aSyn yeast inh inconclusive
COc1ccc(/C=C/c2noc(-c3ccccc3O)n2)cc1	none
Cc1ccc(-n2c(SCC(=O)c3ccccc3Cl)nnc2-c2cnccn2)cc1	none (no result: TDP43 rescue, Mito fusion act, aSyn yeast inh, Abeta rescue)
CCCCCCC1CCC(C(=O)NC(C(=O)O)C(C)C)CC1 (configuration not stated)	TDP43 rescue 20µM (no result: Mito fusion act, aSyn yeast inh)
NC(=S)N/N=C/C=C/c1ccccc1	TDP43 rescue 10µM
O=C(N[C@H]1C/C=C\C[C@@H](CC(=O)N(CCO)Cc2ccccc2)C(=O)N[C@H](Cc2c[nH]c3ccccc23)COC1=O)OCC1c2ccccc2-c2ccccc21	FUS yeast rescue 20µM (no result: Mito fusion act)
Brc1ccc(CSc2nnc(-c3cccnc3)o2)cc1	none
O=C(N=c1ccn(-c2nc3ccccc3nc2NS(=O)(=O)c2ccccc2)cc1)c1ccccc1Cl	FUS yeast rescue 25µM (no result: Abeta rescue)
Brc1ccc(-c2nnc(-c3cccnc3)o2)cc1	TDP43 rescue 10µM (no result: Mito fusion act)
Cc1cc2nc(-c3nnnn3-c3c(C)cccc3C)c(=O)[nH]c2cc1C	none (no result: Mito fusion act)
Nc1ccn(Cc2cccc(F)c2)n1	none
CC(OC(=O)c1ccccc1O)C(=O)Nc1ccc(Cl)cn1 (configuration not stated)	none
O=C(Nc1nnc(-c2ccco2)s1)C1CCCCC1	none
O=[N+]([O-])c1cccnc1N1CCC(c2cc(-c3ccc(Cl)cc3Cl)n[nH]2)CC1	TDP43 rescue inconclusive, FUS yeast rescue 25µM, aSyn yeast inh inconclusive, Abeta rescue inconclusive
COC(=O)C1(C)CCc2cc(OC)ccc2C1=O (configuration not stated)	none
COc1ccccc1C(=O)N1CCN(c2nc3cc(C)cc(C)c3cc2C#N)CC1	TDP43 rescue 11µM (no result: Mito fusion act)
COc1ccc2c(c1)CC/C(=C/c1ccco1)C2=O	TDP43 rescue 14µM
Cc1cc(NS(=O)(=O)c2ccc(-c3ccccc3)cc2)no1	TDP43 rescue 10µM, Abeta rescue inconclusive
NC(=O)COc1ccc(/C=C2\C(=O)ON=C2c2ccccc2)cc1	TDP43 rescue 22µM, aSyn yeast inh 16µM (no result: FUS yeast rescue)
